# Assay outcomes from PubChem.
# Rows were chosen to be rich in hits. Some 17% of all compounds tested hit in one or more screens of this group.
# ClpP mod = qHTS Assay for Activators of ClpP | ATP-dependent Clp protease proteolytic subunit (Bacillus subtilis (strain 168)), P80244 | purified B. subtilis ClpP, FRET peptide cleavage, 20 min | Potency, µM (highest dose often 57.5 µM), without a hit: at the top dose activity change, negative = active | actives 1.9% (n = 340,000) | AID 651965, 2013; active = well fitted falling curve with a large enough effect; inconclusive = small, poorly fitted or top-dose-only effect; inactive = no such curve, though single readings can be large or run the other way; also: the source files actives as falling curves though it sought activators and does not explain the sign; nearly all actives have a fitted effect of over 65% in size
#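 Purified B. subtilis ClpP, 10 microg/mL final in Tris/HCl pH8 with KCl, BSA, glycerol and Tween-20, cleaved an Abz/nitrotyrosine-quenched decapeptide. Fluorescence (ex 320, em 430) was read at 0 and 20 min at room temperature. Delta was normalized to 5.8 microM ADEP and DMSO/no-enzyme controls.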
# TDP1 inh = blocks human tyrosyl-DNA phosphodiesterase 1; Q9NUW8; recombinant TDP1, AlphaScreen DNA substrate cleavage; Potency, µM (doses to about 130 µM), for the others: top-dose activity change, negative = inhibition, most hits filed as inhibitors; actives 0.28% (n = 350,000); AID 485290; also: % is scaled to controls: 0 for no effect and ±100 for the full control effect; nearly all actives have a fitted effect of over 40% in size
# Target sequence (Q9NUW8 whole entry, looked up): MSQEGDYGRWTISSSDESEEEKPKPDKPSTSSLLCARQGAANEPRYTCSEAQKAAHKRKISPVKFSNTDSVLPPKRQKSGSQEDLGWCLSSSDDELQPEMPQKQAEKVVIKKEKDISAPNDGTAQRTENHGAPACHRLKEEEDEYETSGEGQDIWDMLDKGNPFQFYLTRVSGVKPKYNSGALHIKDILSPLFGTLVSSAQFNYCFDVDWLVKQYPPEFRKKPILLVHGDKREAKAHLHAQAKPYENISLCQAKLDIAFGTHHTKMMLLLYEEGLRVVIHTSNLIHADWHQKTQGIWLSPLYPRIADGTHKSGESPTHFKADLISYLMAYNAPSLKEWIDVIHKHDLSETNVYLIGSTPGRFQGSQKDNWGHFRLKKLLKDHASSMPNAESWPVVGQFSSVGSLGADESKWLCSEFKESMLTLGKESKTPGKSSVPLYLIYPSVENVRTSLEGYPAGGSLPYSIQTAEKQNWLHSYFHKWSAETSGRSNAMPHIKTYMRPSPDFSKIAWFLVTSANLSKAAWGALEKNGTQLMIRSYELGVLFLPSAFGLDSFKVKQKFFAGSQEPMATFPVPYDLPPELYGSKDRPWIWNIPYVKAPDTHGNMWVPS
#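 Enzyme-compound mixtures sat 15 min at room temperature, followed by a 5 min reaction with 15 nM final substrate and 10 min with AlphaScreen beads. Recombinant human Tdp1 was used at 1 nM final.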
# DT40 TDP1 no CPT = qHTS for Inhibitors of human tyrosyl-DNA phosphodiesterase 1 (TDP1): qHTS in cells in absence of CPT; Potency, µM (doses to about 46.2 µM), without a hit: top-dose activity change, negative = growth inhibition, hits mostly inhibitors; AID 686978, 2013; DT40 Tdp1-/- hTDP1 cells, no CPT, ATP luminescence, 48 h; actives 15% (n = 420,000); also: % is scaled to controls: 0 for no effect and ±100 for the full control effect; nearly all actives have a fitted effect of over 55% in size
#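 Stably hTDP1-transfected Tdp1-null chicken DT40 cells were treated with library compounds minus camptothecin and grown for at least 48 hr at 37 °C, after which cellular ATP was quantified by luminescence.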
# TDP1 cell CPT = DT40-hTDP1 cell growth loss with CPT. chicken DT40 Tdp1-/-;hTDP1 cells + 20 nM CPT, ATP luminescence, 48 h. Potency, µM (doses to about 46.2 µM), inactives show at the top dose activity change, negative = growth inhibition, most hits filed as inhibitors. actives 12% (n = 420,000). AID 686979; also: % is scaled to controls: 0 for no effect and ±100 for the full control effect; nearly all actives have a fitted effect of over 55% in size
#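 Cell growth measured by CellTiter-Glo luminescence after a minimum 48 h, 37 C compound exposure with 20 nM CPT in Tdp1-knockout DT40 cells stably expressing hTDP1, seeded 400/well; qHTS titration format.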
# An asterisk follows results filed as active; ? = inconclusive; nt = no result shown; ! = a repeat was not active; [ ] = remark or other dose. Unless noted, calls follow the shape of the dose curve; as a rule, active = well fitted curve in the direction sought with a large enough effect; inconclusive = small, poorly fitted or top-dose-only effect, or another doubt; inactive = no such curve, though single readings can be large; an effect the other way counts as inactive or inconclusive. Potency is read from the fitted curve at half-maximal effect.
SMILES,ClpP mod,TDP1 inh,DT40 TDP1 no CPT,TDP1 cell CPT
O=C1C(Sc2ccccc2)=C[C@@]2(O)CC[C@@H](O)[C@]1(Sc1ccccc1)[C@H]2O,1%,nt,5.8µM*,5.2µM*
O=c1c2oc3ccccc3c2n(Cc2cccc(Cl)c2)c(=O)n1Cc1ccc2c(c1)OCO2,-27%,3%,?,-22%
CC(OC(=O)[C@@H](NC(=O)OCc1ccccc1)C(C)C)C(=O)Nc1ccc(N2CCOCC2)cc1 (some centres undefined),0%,nt,?,21µM*
CCOC(=O)C1=C(CCl)NC(=O)NC1c1ccc2c(c1)OCO2 (centres undefined),nt,nt,2.6µM*,15µM*
COc1ccc(CN2CCN(Cc3ccc(Br)cc3)CC2)c(OC)c1OC,-5%,nt,16µM*,?
CCCCN1C(=O)C(C(=O)OCc2ccccc2)CC2=C1CCCC2=O (centres undefined),-2%,nt,-6%,-9%
CS(=O)(=O)N1N=C(c2ccccc2)CC1c1ccc2nccnc2c1 (centres undefined),1%,5%,26µM*,?
O=C(O)c1ccccc1NC(=O)C1CCN(S(=O)(=O)c2cccc3nsnc23)CC1,nt,5%,16µM*,-20%
C#CCCCO/N=C1/C[C@@H](O)[C@@H](O)[C@@H]2[C@@H]3C(=O)N(CCC(=O)OCC)C(=O)[C@H]3CC[C@H]12,nt,6%[21 µM],nt,nt
Cc1cccc(CNC(=O)c2ccc(NC(=O)C3=CSCCO3)cc2)c1,1%,1%,?,?
CCN(CC)CCOC(=O)c1cccnc1,nt,nt,-8%,2%
Oc1c(N=Nc2ccc(F)cc2)ccc2ccccc12,nt,nt,15µM*,9.2µM*
Cc1ccc(CSCCC(=O)N2CCN(c3cc(C)ccc3C)CC2)cc1,2%,3%,13µM*,23µM*
CCCCCC1Nc2cc(C(F)(F)F)c(S(N)(=O)=O)cc2S(=O)(=O)N1 (centres undefined),nt,nt,-1%,-1%
CCOC(=O)C(Cc1cc(N)c(Oc2ccc(OC)cc2)c(N)c1)NC(C)=O (centres undefined),2%,nt,-26%,-3%
COc1ccccc1CNC(=O)COC(=O)c1ccc(Cl)c(N)c1,nt,1%,1%,19%
CCOC(=O)c1c(-c2ccc(-c3ccccc3)cc2)csc1NC(=O)CCN1CCOCC1,?,3%,15µM*,18µM*
CCOc1nc(-c2ccccc2)ccc1-c1noc(COC)n1,35µM*,-7%,-19%,-10%
O=C(NCc1ccc(Cl)cc1)C1CCN(S(=O)(=O)c2ccc(F)cc2)CC1,-2%,5%,18µM*!,3.7µM*
COc1cc(-c2ccc(C(F)(F)F)cn2)cc2c1OCCN(S(=O)(=O)C[C@]13CC[C@H](CC1=O)C3(C)C)C2,nt,nt,-25%,-8%[9.04 µM]
C=CCc1ccc(OCCN2CCc3ccccc3C2)c(OC)c1,nt,-2%,16µM*,?
Cc1cc(N2CCCC2=O)cc(C)c1S(=O)(=O)NCCOc1ccc(C(C)(C)C)cc1,0%,3%[56.1 µM],7.3µM*,7.3µM*
CCCCCCCCN1C(=O)[C@H](CC(=O)N2CCN(C(=O)c3ccco3)CC2)C[C@@]2(C(=O)OC)CCCCC=C12,1%,nt,23µM*,?
CCCCN(CC(=O)NCCOC)C(=O)Cn1nnc2ccccc21,nt,2%,25%,12%
CCCC(=O)N1c2ccccc2C(N(C(C)=O)c2ccccc2)CC1C (centres undefined),-3%,4%,?,23µM*
SMILES,ClpP mod,TDP1 inh,DT40 TDP1 no CPT,TDP1 cell CPT
Brc1ccc(-c2nn3c(-c4ccco4)nnc3s2)o1,-2%,nt,-21%,-25%
COc1ccc(Nc2nc3cc(C)ccc3cc2C#N)c(OC)c1,-1%,5%,0.029µM*,1.2µM*
O=c1c(S(=O)(=O)c2ccccc2)cn(Cc2ccccc2)c2cc(N3CCOCC3)c(F)cc12,28µM*,-2%,?,21µM*
Cc1ccc2ncc(S(=O)(=O)c3ccccc3)c(N3CCCCC3C)c2c1 (centres undefined),0%,1%,18µM*,23µM*
CCCS(=O)(=O)NCc1c(C)ncc2c1CCN(C(=O)c1ccc3[nH]c4c(c3c1)CCCC4)C2,nt,nt,?,4%[9.04 µM]
Cc1cccnc1C(NC(=O)C1CCN(CCOc2ccc(F)cc2)CC1)c1ccc(Cl)cc1 (centres undefined),3%,nt,16µM*,?
O=Cc1cn(CCOc2ccccc2)c2ccccc12,0%,3%,?,-22%
Cc1ccc(NC(=O)C2CCCN(c3cnccn3)C2)cc1Cl (centres undefined),-12%,7%,23µM*,?
CN1C(=O)C(O)(CC(=O)/C=C\c2ccc3c(c2)OCO3)c2ccccc21 (centres undefined),nt,7%,?,?
CN(C)c1oc(-c2ccc(OCc3ccccc3)cc2)nc1C#N,13µM*,5%,-14%,-11%
COc1ccc(-n2cc(CNC(C)c3ccncn3)c(-c3cccc(F)c3)n2)cc1 (centres undefined),nt,3%,26µM*,?
CSc1ccc(CN(C)Cc2nc3ccccc3c(=O)[nH]2)cc1,-2%,6%,15µM*,?
CCCSc1nc2c(c(=O)[nH]c(=O)n2C)n1C,-1%,8%,-4%,-11%
COc1ccc(-c2cc3ccccc3n2CC(O)CN2CCC(C)CC2)cc1 (centres undefined),4%,2%,23µM*,?
Nc1c(Cl)cc(Cl)cc1Cl,nt,3%,nt,nt
Cc1ccc(-c2cc(O)cc3sc(=O)oc23)cc1C,-1%,nt,21µM*,?
[C-]#[N+]c1cc(-c2ccncc2)c(C)[nH]c1=O,nt,11%,2%[92.5 µM],7%[92.5 µM]
COC(=O)C1=C(C(=O)OC)C(C(=O)OC)C(C(=O)OC)C(C(=O)OC)(C(=O)OC)C(C(=O)OC)=C1C(=O)OC (centres undefined),6%,nt,2.6µM*,2.6µM*
Cc1ccc(NC(=O)C2CCN(c3cnccn3)CC2)cc1,-3%,2%,-23%,0%
O=C(N[C@@H]1C/C=C\C[C@@H](CC(=O)N(CCO)Cc2ccccc2)C(=O)NC[C@H](c2ccccc2)OC1=O)OCC1c2ccccc2-c2ccccc21,0%,-5%,7.3µM*,2.6µM*
Cc1nn(-c2ccccc2)c(Cl)c1C(=O)N1CCN(c2ncnc3c2cnn3-c2ccccc2)CC1,-13%,7%,4.1µM*,3.3µM*
